# TEAD-YAP inh – TEAD-YAP interaction inhibition. HEK-TIYL cells, TEAD-Gal4/YAP UAS-luciferase luminescence. inhibition, % at 9.12 µM. hit rate 1.4% among 640,000. AID 1259422; in the data active = inhibition above about 32%;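 also: 0% = median of test compound wells and 100% = reference inhibitor wells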
# FBW7 activator – activators of human E3 ligase FBW7. AlphaScreen FBW7–phospho-cyclin E peptide binding, activator screen. normalized activity (activation), % at 26.1 µM. hit rate 0.13% among 650,000. Q969H0; in the data active = normalized activity above about 1.9%;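 also: purified mutant Fbw7 with reduced substrate affinity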
# MITF inh – human MITF inhibition, primary screen. AlphaScreen MITF homodimerization, bead proximity signal. inhibition, % at 2.6 µM. hit rate 0.91% among 650,000. AID 1259374; in the data active = inhibition above about 50%;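 also: 0% = vehicle wells with protein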
# Target sequence (O75030 whole entry, looked up): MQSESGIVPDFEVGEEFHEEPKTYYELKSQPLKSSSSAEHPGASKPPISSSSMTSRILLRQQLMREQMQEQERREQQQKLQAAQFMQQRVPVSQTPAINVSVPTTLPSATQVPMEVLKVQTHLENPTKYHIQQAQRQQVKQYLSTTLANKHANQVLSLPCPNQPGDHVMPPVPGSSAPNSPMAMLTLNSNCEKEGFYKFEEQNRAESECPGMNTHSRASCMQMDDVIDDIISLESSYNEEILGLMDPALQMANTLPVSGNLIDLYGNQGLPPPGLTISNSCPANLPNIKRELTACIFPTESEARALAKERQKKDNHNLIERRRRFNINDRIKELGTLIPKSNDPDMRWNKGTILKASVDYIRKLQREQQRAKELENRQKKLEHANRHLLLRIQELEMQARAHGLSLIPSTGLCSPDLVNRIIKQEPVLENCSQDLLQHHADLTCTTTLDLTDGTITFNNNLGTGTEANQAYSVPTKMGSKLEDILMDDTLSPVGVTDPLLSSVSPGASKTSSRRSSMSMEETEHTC
# GPR151 ag – activates the human receptor GPR151. PathHunter beta-arrestin GPR151 cells, luminescence. activation, % at 11.2 µM. AID 1508602. hit rate 1% among 650,000. Q8TDV0; in the data active = activation above about 4.9%;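 also: 0% = median of compound wells and 100% = cells with positive control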
# MITF confirm – confirmation of human MITF inhibitors; inhibition, % at 2.6 µM; AlphaScreen MITF homodimerization, biotin/His-MITF beads; AID 1259372; hit rate 16% among 4,700; shares compounds with MITF inh;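 active = inhibition above a cutoff derived from the DMSO control wells, cut at about 28% in these data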;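 also: 0% = MITF dimer wells with DMSO only; inhibitors lower the bead chemiluminescence by keeping MITF from dimerizing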
# AlphaScreen DR – optically interferes with AlphaScreen signal in dose response; shares compounds with MITF inh; AlphaScreen optical interference counterscreen, cell-free; IC50, µM; hit rate 6% among 480; AID 1259373; call rule not given here
# AS interf ctr – AlphaScreen optical interference, counter-screen; LysRS AlphaScreen counterscreen, signal interference, triplicate; shares compounds with MITF inh; hit rate 7.6% among 4,700; inhibition, % at 2.6 µM;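 active = inhibition above a cutoff derived from the DMSO control wells, cut at about 30% in these data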
# Starred values were filed as active, the others as inactive; x = no result shown. Hits are enriched below; roughly 3.5% of the tested compounds scored in any of these assays.
SMILES,TEAD-YAP inh,FBW7 activator,MITF inh,GPR151 ag,MITF confirm,AS interf ctr,others
COC(=O)Nc1ccc(S(=O)(=O)N2CCC(C)CC2)cc1,1.6,-0.1,74.5*,0.8,7.3,19.3,
Cc1ccc(N2C(=O)c3cccc4c(Cl)ccc(c34)C2=O)cc1,1.8,-0.1,-1.6,0.4,x,x,
O=C(CSc1nnc(-c2cccc(Cl)c2)o1)Nc1ccccc1,-39.8,0.2,81.6*,-2.0,3.6,14.6,
COc1ccc(OC)c(CNCc2ccco2)c1,3.6,0.0,4.2,0.6,x,x,
CCCOC(=O)C1=C(C)NC2=C(C(=O)CC(C)(C)C2)C1c1ccccc1Cl (centres undefined),7.0,0.5,-2.1,-1.4,x,x,
Cc1cc([N+](=O)[O-])ccc1NC(=O)/C(C#N)=C/c1cccc([N+](=O)[O-])c1,3.7,-0.1,9.0,0.1,x,x,
CC(C)(C)NCC(=O)Nc1c2c(nc3c1CCC3)CCCC2,5.0,-0.1,74.8*,0.1,3.2,-3.0,
COc1cccc(C(=O)N2CCN(Cc3ccncc3)CC2)c1,-3.1,-0.2,67.9*,-0.8,14.6,17.4,
CC(C)NCCOc1ccc(Cl)cc1Br,-7.3,0.1,2.5,-1.7,x,x,
OCCN1CCN(Cc2ccc(-c3ccccc3)cc2)CC1,-6.1,-0.1,60.7*,0.6,17.4,3.6,
COc1ccccc1N=c1oc2ccccc2cc1C(=O)Nc1ccc(Cl)cc1Cl,4.3,0.1,-1.5,1.5,x,x,
CCC(C)c1ccccc1OCCNCCCOC (centres undefined),-3.6,-0.1,58.2*,-0.9,2.3,2.9,
COc1ccc(CNC(=O)CCCc2ccccc2)cc1,-6.8,0.1,-19.0,-0.6,x,x,
CSc1ccc(CN2CCN(C3CCCC3)CC2)cc1,-3.5,-0.1,54.3*,-0.3,-0.8,7.7,
Cc1ccc(-c2nc3ccc(NCc4cccs4)cc3o2)cc1,-70.9,0.2,-27.1,-0.5,x,x,
CCn1nc(-c2ccc(Cl)c(Cl)c2)nc2c(=O)n(C)c(=O)nc1-2,-39.7,-0.4,2.6,-9.2,x,x,
CCOc1ccccc1OCCOCCNCc1ccccc1,7.0,0.2,81.6*,-1.0,1.9,10.6,
NC(=S)N/N=C/c1cc(Cl)cc(Cl)c1O,6.6,-2.5,36.8,-0.2,x,x,
Fc1ccc(CN2CCN(C3CCCCCC3)CC2)cc1,8.4,-0.2,64.5*,1.7,15.7,21.0,
C=CCc1ccc(OCCN2CCN(CC)CC2)c(OC)c1,-6.3,-0.1,70.9*,-0.4,3.9,15.2,
O=C(CC(NCc1ccccn1)C(=O)O)Nc1cccc(Cl)c1 (centres undefined),-7.8,-0.7,111.6*,-0.6,83.5*,100.3*,
O=C(NC1CC1)C(Cc1ccccc1)NS(=O)(=O)c1ccc(F)cc1 (centres undefined),1.8,-0.1,6.9,-0.3,x,x,
COc1ccc(CN2CCN(Cc3ccco3)CC2)cc1,-20.8,-0.2,70.9*,-0.6,9.3,8.6,
COc1ccc(S(=O)(=O)N2CCC(N3CCC(C)CC3)CC2)cc1,1.5,0.0,54.6*,-0.7,34.3*,0.3,AlphaScreen DR=>6.48
CC1CN(C(=O)c2cccs2)CC(C)O1 (centres undefined),8.7,0.4,1.6,-0.7,x,x,
SMILES,TEAD-YAP inh,FBW7 activator,MITF inh,GPR151 ag,MITF confirm,AS interf ctr,others
CC1(NCC(O)COc2ccccc2)CCS(=O)(=O)C1 (centres undefined),7.6,-0.3,64.9*,0.4,2.4,-2.4,
O=C1OC(OC(=O)c2ccc([N+](=O)[O-])cc2)C(Nc2ccccc2)=C1Cl (centres undefined),10.0,-0.1,-5.0,0.0,x,x,
NCC(=O)Nc1c2c(nc3c1CCC3)CCC2,1.5,-0.3,62.0*,0.1,-1.0,-0.1,
CN(NC(=O)CN1CCOCC1)c1ccccc1,-5.2,0.1,51.4*,-1.2,0.8,10.2,
Nc1nnc(SCCN2CCN(CCSc3nnc(N)s3)CC2)s1,-5.3,0.1,4.7,-1.2,x,x,
O=C(CSc1nnc2c3ccccc3n(Cc3ccccc3)c2n1)NCc1ccco1,9.9,0.4,10.1,-1.1,x,x,
O=C1CCC(c2ccccc2)=NN1c1ccccn1,-11.0,-0.2,9.8,1.0,x,x,
Cc1[nH]n2c(=O)cc(Cc3ccccc3)nc2c1C#N,-11.7,1.1,7.1,-0.9,x,x,
COc1ccc(/C=C2/C(=O)NC(=O)N(c3ccc(C)cc3)C2=O)c(OC)c1,6.6,0.5,16.6,0.6,x,x,
CC(=O)n1c(=O)n(-c2ccccc2)c(=O)c2c(C)c(C)sc21,7.7,0.1,6.4,-2.0,x,x,
COc1ccc(CCNC(=O)c2cc(-c3cccc(OC)c3)nc3ccccc23)cc1,8.9,0.5,0.1,-1.7,x,x,
COc1ccc2nc(CN3CCN(C(=O)C4CC4)CC3)[nH]c2c1,-5.5,-0.3,68.0*,0.1,12.6,13.4,
C=CCn1c(SCC)nnc1-c1ccc([N+](=O)[O-])cc1,-0.2,0.1,8.7,0.6,x,x,
CC(=O)Nc1ccc(NC(=O)CSc2nnc(-c3ccncc3)n2C)cc1,4.3,0.2,-7.5,-0.8,x,x,
CCCN(CCO)Cc1ccccc1C(F)(F)F,6.0,0.1,51.1*,-0.4,11.1,12.2,
CCOC(=O)C1=C(C)N=c2s/c(=C/c3ccc(OC)cc3C)c(=O)n2C1c1cc(OC)ccc1OC (centres undefined),8.3,-0.1,7.5,0.2,x,x,
Clc1ccc(OCCCn2cncn2)cc1Cl,5.5,-0.3,62.9*,1.6,13.8,7.5,
Cc1cc(C)c2[nH]c(=O)c(CN(CCO)C(=O)Nc3ccccc3)cc2c1,5.2,0.0,8.6,1.1,x,x,
c1ccc(Nc2nc(Nc3ccccc3)c3ncn(-c4ccsc4)c3n2)cc1,7.1,0.3,10.9,1.1,x,x,
O=C(O)c1c[nH]c2c(ccc3cccnc32)c1=O,x,x,121.2*,-0.7,98.0*,100.5*,
CC(=O)Nc1ncc(Cc2cc(Cl)ccc2Cl)s1,19.4,0.0,2.7,2.1,x,x,
Cc1ccc(CN2CCc3nnc(CNC(=O)c4ccccn4)n3CC2)cc1,11.3,0.0,7.6,-0.9,x,x,
CN(C)CCNCCCOc1ccccc1,11.0,0.3,55.7*,-1.6,4.7,16.4,
CCCN1CCC(C2(C)NC(=O)N(C3Cc4ccccc4C3)C2=O)CC1 (centres undefined),-6.1,-0.1,-4.6,0.6,x,x,
CC(C)NC(=O)/C=C/c1ccc([N+](=O)[O-])cc1,-18.8,-0.1,3.1,1.4,x,x,
Cc1cccc(NC(=O)C(=O)NC2CCCCCC2)c1,-52.1,-0.1,-0.2,-1.1,x,x,
O=C(Cn1cnc2c(-c3ccc(F)cc3)csc2c1=O)NCCc1ccccc1,7.4,0.0,-0.8,-0.2,x,x,
